Experimental data from PubChem BioAssay (NCI).
About 79,000 compounds went through this panel and 15% of them were active in at least one assay; those are over-represented in the sample as a whole. Activity calls are given as the source filed them. Rule as the data show it: active = growth inhibition above about 70%; inactive = the rest.

Experiment: NCI Yeast Anticancer Drug Screen. Data for the bub3 strain (AID 167)
Conditions: S. cerevisiae bub3 mutant strain, at 50.0 µM, hits give high values
Method in brief: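 In this screen, a yeast mutant lacking normal mitotic checkpoint function is challenged with compound. Relative growth versus vehicle gives the inhibition value.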

SMILES	growth inhibition
CCCc1c(O)cccc1O	-5.55% (inactive)
CC(=O)Oc1cccc2cc3cc(C)cc(OC(C)=O)c3c(OC(C)=O)c12	6.5% (inactive)
CCOC(=O)/C(=C/c1ccc(C#N)cc1)N(CC)CC	-3.9% (inactive)
C(=N\N(CCCCN(/N=C/c1ccccc1)c1ccccc1)c1ccccc1)/c1ccccc1	-11.8% (inactive)
[O-][n+]1ccccc1/C=C/c1cccc[n+]1[O-]	-0.85% (inactive)
C=C1C(=O)N2CCc3c([nH]c4ccccc34)[C@H]2C[C@@H]1CO	7.05% (inactive)
CCOC(=O)C1=CC2CCOC2O1 (stereo not given)	-9.5% (inactive)
Cc1cc2c(cc1Cl)SC(NNC(=O)c1ccncc1)=NS2(=O)=O	-63.4% (inactive)
C/C(N=NS(=O)(=O)c1ccccc1)=C1\C=CC=CN1O	12.9% (inactive)
CNC(=S)Nc1ccccc1	-5.35% (inactive)
O=C(O)C1CCCCC1C(=O)Nc1ccc(Cl)c(Cl)c1 (stereo not given)	13.6% (inactive)
O=C1/C(=C/C=C/c2ccccc2)CCC1CNc1ccc(Br)cc1 (stereo not given)	-15.4% (inactive)
Cc1cc(O)c(/C=N/C(=S)Nc2ccccc2)c(=O)o1	-48.2% (inactive)
Clc1ccc(Cl)c(-c2csc(-c3cccnc3)n2)c1	7.6% (inactive)
Fc1ccc(-c2nnc(-c3ccccc3)o2)cc1	31.4% (inactive)
CC1=Nc2nc3ccccc3n2C(C)(C)C1	-0.2% (inactive)
COc1ccc(CCCC2C(=O)CC(C)OC2=O)cc1OC (stereo not given)	3.05% (inactive)
COc1cccc(NC(=O)C(=O)C(C(=O)c2ccccc2F)C2OC(=O)c3ccccc32)c1 (stereo not given)	7.85% (inactive)
Cn1c([N+](=O)[O-])cnc1COS(=O)(=O)c1cccnc1	16.8% (inactive)
CC(C)c1ccc2c(c1)CC[C@H]1[C@](C)(COCCC#N)CCC[C@]21C	-17.1% (inactive)

SMILES	growth inhibition
CC12CCCC1C1CC=C3CC(SC4CCC5(C)C(=CCC6C7CCCC7(C)CCC65)C4)CCC3(C)C1CC2 (stereo not given)	-17.6% (inactive)
CC(=O)NN	11.5% (inactive)
O=C1OC(=O)C(c2ccccc2)=C1c1ccccc1	5.95% (inactive)
C/C(=N\NC(=S)N1CCCCCC1)c1nccs1	-6.9% (inactive)
Cc1ccc(C)c2c1C(=O)c1ccccc1C2(O)C#Cc1ccccc1 (stereo not given)	31.7% (inactive)
CC(=O)C(N)=NCc1ccccc1	25.8% (inactive)
COc1cc(/C=C\C(=O)c2cccc([N+](=O)[O-])c2)cc(OC)c1OC	29.1% (inactive)
COc1ccc2cc(C(=O)c3ccccc3)c(=O)oc2c1	12.2% (inactive)
OC1CCC2=C(C1)C1CCC2C1 (stereo not given)	-12% (inactive)
C#CCN(N=O)C(=O)NC(CCCCNC(=O)OCc1ccccc1)C(=O)OCc1ccccc1 (stereo not given)	14.2% (inactive)
Nc1nnc(-c2ccccc2)o1	4.8% (inactive)
CCc1ccc2ccccc2c1N	-0.3% (inactive)
CCN(c1ccccc1)S(=O)(=O)c1cc(N)ccc1C	-0.25% (inactive)
Cn1c2c(c(=O)c3c4[nH]c5c(c(=O)c4ccc31)CCCC5)CCCC2	-4.95% (inactive)
COc1ccc(NC=O)c(C)c1	28.6% (inactive)
c1ccc2c3c(ccc2c1)CCCC3	15.9% (inactive)
O=C(O)c1ccc(C(=O)c2ccccc2C(=O)O)cc1C(=O)O	-23.1% (inactive)
C(=N\C(/N=C/c1ccccc1)c1ccccc1)/c1ccccc1	2.55% (inactive)
CCNC(=O)Nc1ccccn1	-5.05% (inactive)
O=C(c1ccccc1)c1c(O)c2ccccc2oc1=O	-4.45% (inactive)

Experiment: NCI Yeast Anticancer Drug Screen. Data for the mlh1 rad18 strain (AID 175)
Conditions: S. cerevisiae mlh1 rad18 strain growth inhibition; at 50.0 µM; hits give high values
Method in brief: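 A repair-deficient yeast strain is exposed to test compound, and growth is scored relative to vehicle-treated controls.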

SMILES	growth inhibition
CCCc1c(O)cccc1O	11% (inactive)
CC(=O)Oc1cccc2cc3cc(C)cc(OC(C)=O)c3c(OC(C)=O)c12	14.7% (inactive)
CCOC(=O)/C(=C/c1ccc(C#N)cc1)N(CC)CC	-9.25% (inactive)
C(=N\N(CCCCN(/N=C/c1ccccc1)c1ccccc1)c1ccccc1)/c1ccccc1	23.9% (inactive)
[O-][n+]1ccccc1/C=C/c1cccc[n+]1[O-]	-18.4% (inactive)
C=C1C(=O)N2CCc3c([nH]c4ccccc34)[C@H]2C[C@@H]1CO	10.8% (inactive)
CCOC(=O)C1=CC2CCOC2O1 (stereo not given)	5.5% (inactive)
Cc1cc2c(cc1Cl)SC(NNC(=O)c1ccncc1)=NS2(=O)=O	-9.4% (inactive)
C/C(N=NS(=O)(=O)c1ccccc1)=C1\C=CC=CN1O	-9% (inactive)
CNC(=S)Nc1ccccc1	18.8% (inactive)
O=C(O)C1CCCCC1C(=O)Nc1ccc(Cl)c(Cl)c1 (stereo not given)	-48.1% (inactive)
O=C1/C(=C/C=C/c2ccccc2)CCC1CNc1ccc(Br)cc1 (stereo not given)	9.5% (inactive)
Cc1cc(O)c(/C=N/C(=S)Nc2ccccc2)c(=O)o1	-39% (inactive)
Clc1ccc(Cl)c(-c2csc(-c3cccnc3)n2)c1	17.9% (inactive)
Fc1ccc(-c2nnc(-c3ccccc3)o2)cc1	8.15% (inactive)
CC1=Nc2nc3ccccc3n2C(C)(C)C1	-34.1% (inactive)
COc1ccc(CCCC2C(=O)CC(C)OC2=O)cc1OC (stereo not given)	-0.4% (inactive)
COc1cccc(NC(=O)C(=O)C(C(=O)c2ccccc2F)C2OC(=O)c3ccccc32)c1 (stereo not given)	3.85% (inactive)
Cn1c([N+](=O)[O-])cnc1COS(=O)(=O)c1cccnc1	15.6% (inactive)
CC(C)c1ccc2c(c1)CC[C@H]1[C@](C)(COCCC#N)CCC[C@]21C	-30% (inactive)

SMILES	growth inhibition
CC12CCCC1C1CC=C3CC(SC4CCC5(C)C(=CCC6C7CCCC7(C)CCC65)C4)CCC3(C)C1CC2 (stereo not given)	-21.6% (inactive)
CC(=O)NN	-16.1% (inactive)
O=C1OC(=O)C(c2ccccc2)=C1c1ccccc1	24.9% (inactive)
C/C(=N\NC(=S)N1CCCCCC1)c1nccs1	2.15% (inactive)
Cc1ccc(C)c2c1C(=O)c1ccccc1C2(O)C#Cc1ccccc1 (stereo not given)	23.2% (inactive)
CC(=O)C(N)=NCc1ccccc1	10.8% (inactive)
COc1cc(/C=C\C(=O)c2cccc([N+](=O)[O-])c2)cc(OC)c1OC	20.7% (inactive)
COc1ccc2cc(C(=O)c3ccccc3)c(=O)oc2c1	-13.6% (inactive)
OC1CCC2=C(C1)C1CCC2C1 (stereo not given)	15.8% (inactive)
C#CCN(N=O)C(=O)NC(CCCCNC(=O)OCc1ccccc1)C(=O)OCc1ccccc1 (stereo not given)	0.6% (inactive)
Nc1nnc(-c2ccccc2)o1	3.35% (inactive)
CCc1ccc2ccccc2c1N	15.1% (inactive)
CCN(c1ccccc1)S(=O)(=O)c1cc(N)ccc1C	4.55% (inactive)
Cn1c2c(c(=O)c3c4[nH]c5c(c(=O)c4ccc31)CCCC5)CCCC2	3.6% (inactive)
COc1ccc(NC=O)c(C)c1	-29% (inactive)
c1ccc2c3c(ccc2c1)CCCC3	0.7% (inactive)
O=C(O)c1ccc(C(=O)c2ccccc2C(=O)O)cc1C(=O)O	-24.8% (inactive)
C(=N\C(/N=C/c1ccccc1)c1ccccc1)/c1ccccc1	-6.2% (inactive)
CCNC(=O)Nc1ccccn1	-2.4% (inactive)
O=C(c1ccccc1)c1c(O)c2ccccc2oc1=O	-4.5% (inactive)
